23 molecules from PubChem BioAssay (NCATS) can be followed below.

Records with an inconclusive call do not appear. A number with no mark means an inactive call. Calls of active or inactive are those of the source. Calls come from the whole dose curve; as a rule, active = well fitted cell-killing curve with a large enough effect; inconclusive = small, poorly fitted or top-dose-only effect, or effect the other way; inactive = no such curve, though single readings can be large or run the other way.

Assay [1] in a line: Quantitative High-Throughput drug screen in 47 multiple myeloma cell lines against the NCATS MIPE library collection: SKMM1_PLB cell viability assay (AID 1919863). Note: nearly all actives have a fitted effect of over 35% in size. Conditions: SKMM1 myeloma viability, CellTiter-Glo ATP, 48 h; viability: stronger effect = lower value. Put shortly: (§1)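 MIPE 4.0 approved/investigational drugs; 500 cells/well; 48 h 37 °C humidified 5% CO2; CTG luminescence readout; DMSO = 100%, media = 0% viability.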
(In general: ATP-based viability assays read luminescence as a measure of living cells.)

Assay [2] can be described thus: Quantitative High-Throughput drug screen in 47 multiple myeloma cell lines against the NCATS MIPE library collection: XG1_PLB cell viability assay (AID 1919866). Note: nearly all actives have a fitted effect of over 35% in size. Put shortly:
as §1

Assay [3] is described as follows: Quantitative High-Throughput drug screen in 47 multiple myeloma cell lines against the NCATS MIPE library collection: VP6_DJ cell viability assay (AID 1919867). Note: nearly all actives have a fitted effect of over 40% in size. Put shortly: as §1
Assay [4] can be described thus: Quantitative High-Throughput drug screen in 47 multiple myeloma cell lines against the NCATS MIPE library collection: PCM6_Riken cell viability assay (AID 1919870). Note: nearly all actives have a fitted effect of over 30% in size. Put shortly: as §1
Assay [5] can be described thus: Quantitative High-Throughput drug screen in 47 multiple myeloma cell lines against the NCATS MIPE library collection: OPM2_DSMZ cell viability assay (AID 1919872). Note: nearly all actives have a fitted effect of over 30% in size. Put shortly: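 CellTiter-Glo luminescence (ATP) after 48 h compound exposure, 37C/5% CO2; 500 cells/well; MIPE 4.0 approved/investigational drugs pinned in; DMSO = 100%, media only = 0% viability.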
A short description of assay [6]: Quantitative High-Throughput drug screen in 47 multiple myeloma cell lines against the NCATS MIPE library collection: PE2_PLB cell viability assay (AID 1919869). Note: nearly all actives have a fitted effect of over 35% in size. Put shortly:
as §1

Assay [7] can be described thus: Quantitative High-Throughput drug screen in 47 multiple myeloma cell lines against the NCATS MIPE library collection: RPMI8226_ATCC cell viability assay (AID 1919871). Note: nearly all actives have a fitted effect of over 30% in size. Put shortly:
as §1

Assay [8] can be described thus: Quantitative High-Throughput drug screen in 47 multiple myeloma cell lines against the NCATS MIPE library collection: UTMC2_PLB cell viability assay (AID 1919868). Note: nearly all actives have a fitted effect of over 55% in size. Particulars: CellTiter-Glo ATP luminescence, 48 h; viability (% of DMSO control): at 45.8 µM (top of the series). Put shortly:
as §1

Assay [9] is described as follows: Quantitative High-Throughput drug screen in 47 multiple myeloma cell lines against the NCATS MIPE library collection: XG6_PLB cell viability assay (AID 1919865). Note: nearly all actives have a fitted effect of over 40% in size. Put shortly: as §1
Assay [10] can be described thus: Quantitative High-Throughput drug screen in 47 multiple myeloma cell lines against the NCATS MIPE library collection: U266_ATCC cell viability assay (AID 1919864). Note: nearly all actives have a fitted effect of over 35% in size. Put shortly: as §1
Potency is the fitted concentration of half-maximal effect.

As usually defined, the viability is a read-out of living cells in per cent, often relative to untreated cells. `CC(C)CN(C[C@H](O)[C@H](Cc1ccccc1)NC(=O)O[C@H]1CCOC1)S(=O)(=O)c1ccc(N)cc1`: in assay [1], the viability was 121%. Also, the Potency is 20.9 µM (active) in [2], 20.9 µM (active) in assay [3], 13.2 µM (active) in assay [4] and 18.7 µM (active) in assay [5].

For `CCC(=C(CC)c1ccc(O)cc1)c1ccc(O)cc1`, the Potency in assay [1] was 14.8 µM (active); in assay [3], 18.7 µM (active); in [6] it was 18.7 µM (active); in assay [4], 18.7 µM (active); in [7], 29.6 µM (active); in assay [5], 26.4 µM (active).

Take `C[C@H]1COC2=C1C(=O)C(=O)c1c2ccc2c1CCCC2(C)C`: the Potency was 14.8 µM (active) in [1], 16.6 µM (active) in [3], 9.35 µM (active) in assay [8] and 26.4 µM (active) in assay [6].

In the case of `CC(=O)NCCC(=O)N[C@@H](CCC(N)=O)C(=O)N[C@@H](CO)C(=O)N[C@@H](CCC(N)=O)C(=O)N[C@@H](CCC(N)=O)C(=O)N[C@H](C(=O)N[C@@H](Cc1ccccc1)C(=O)N[C@]1(C)CCCCCCC=CCCC[C@@](C)(C(=O)N[C@@H](CCC(N)=O)C(=O)N[C@@H](CC(N)=O)C(N)=O)NC(=O)[C@H](CC(C)C)NC(=O)[C@H](CC(C)C)NC(=O)[C@@H](CCCNC(=N)N)NC(=O)[C@H](Cc2c[nH]c3ccccc23)NC(=O)[C@H](CC(C)C)NC(=O)[C@H](CC(N)=O)NC1=O)[C@H](C)O`, the Potency in assay [1] was 16.6 µM (active); in [6], 20.9 µM (active); in assay [7], 9.35 µM (active).

Take `CN(C)c1ccccc1CN1CCCN(Cc2ccccc2N(C)C)C1c1ccncc1`: the Potency in assay [1] was 20.9 µM (active); in assay [9], 16.6 µM (active); in assay [6], 18.7 µM (active).

Regarding `CCCCOCCOc1nc(-c2ccc(C(=O)O)c(F)c2)sc1C`, the viability in assay [1] was 118%. Further, the Potency in assay [7] was 10.5 µM (active). In addition, the Potency entry in assay [5] is “inactive”.

On to `CCC[C@H](Nc1nc(-c2ccc(NC(=O)NCC)c(OC)c2)ncc1C)c1cccnc1`, for which the Potency in [1] is 0.003 µM (active); in [8], 0.001 µM (active); in [6], 0.001 µM (active); in assay [5], 0.0083 µM (active).

Turning to `CN(C)CCOc1cc(-c2cn[nH]c2)ccc1NC(=O)C1COc2ccccc2O1` (stereo not drawn), in assay [1], the viability was 131%. Besides, the Potency in assay [2] was 2.35 µM (active); in [8], 6.62 µM (active); in assay [6] it was 16.6 µM (active); in assay [4], 4.69 µM (active). Also, the Potency entry in [7] is “inactive”.

In the case of `C=CCc1cccc(C=NNC(=O)CN2CCN(Cc3ccccc3)CC2)c1O`, the Potency in assay [10] is 8.33 µM (active); in assay [9], 9.35 µM (active); in assay [2], 10.5 µM (active); in assay [3], 7.43 µM (active); in assay [8] it was 20.9 µM (active); in [6] it was 20.9 µM (active). Moreover, the Potency in [4] is 26.4 µM (active).

Take `CON(C)C(=O)N1N=C(c2cc(F)ccc2F)S[C@]1(CCCN)c1ccccc1`: in [1], the viability was 61.2%. In addition, the Potency entry in assay [2], in [8] and in [6] was “inactive” in each case.

In the case of `O=C(O)C1=NC(C(=O)O)CC(C=CN2c3cc(O)c(OC4OC(CO)C(O)C(O)C4O)cc3CC2C(=O)O)=C1` (stereo not drawn), in assay [1], the viability is 117%. Also, the Potency result in assay [2], in [6] and in assay [7] was “inactive” in each case.

In the case of `O=C(CCCN1CCN(c2ccc(F)cc2)CC1)NC1c2ccccc2CSc2ccccc21` (stereo not drawn), the Potency was 5.9 µM (active) in assay [1], 14.8 µM (active) in assay [9] and 14.8 µM (active) in assay [4].

Regarding `Nc1ccc(-c2ccc3ncc4ccc(=O)n(-c5cccc(C(F)(F)F)c5)c4c3c2)cn1`, in assay [10], the Potency was 0.372 µM (active).

Regarding `CN(C)CCOc1ccc(C(=C(CCCl)c2ccccc2)c2ccccc2)cc1`, the Potency in assay [1] was 23.5 µM (active); in assay [2], 2.96 µM (active); in assay [4], 3.72 µM (active); in assay [7] it was 26.4 µM (active). In addition, the Potency entry in assay [8] and in assay [5] was “inactive” in each case.

In the case of `C[C@H](CCC(=O)O)[C@H]1CC[C@H]2[C@H]3[C@@H](CC[C@]12C)[C@@]1(C)CC[C@@H](O)C[C@H]1C[C@@H]3O`, the viability in [1] was 120%. For the same molecule, the Potency result in assay [8] and in assay [6] was “inactive” throughout. The Potency in [5] is 6.62 µM (active).

`CCC(C)SSc1ncc[nH]1` (stereo not drawn): the Potency is 4.69 µM (active) in [10]; 7.43 µM (active) in [9]; 5.26 µM (active) in assay [2]; 13.2 µM (active) in assay [3]; 8.33 µM (active) in assay [8]; 3.72 µM (active) in assay [6]. For the same molecule, the Potency in assay [4] is 7.43 µM (active); in assay [7] it was 23.5 µM (active); in assay [5], 5.9 µM (active).

As to `Cc1c(-c2cccc3c(CCCOc4cccc5ccccc45)c(C(=O)O)n(Cc4cccnc4)c23)c(COc2ccc(N3CCN([S+](=O)([O-])N(C)C)CC3)cc2)nn1C`, the Potency in assay [1] was 23.5 µM (active); in [3], 8.33 µM (active); in assay [8], 20.9 µM (active); in assay [6], 18.7 µM (active); in assay [5], 16.6 µM (active). Further, the Potency entry in assay [2] was “inactive”.

As to `CNC(=O)[C@H](CC1=CN=C2C=CCC=C12)NC(=O)[C@@H](CC(=O)NO)CC(C)C`, the viability in [1] is 109%. For the same molecule, in [8], the Potency is 18.7 µM (active). For the same molecule, the Potency result in [7] and in [5] was “inactive” in each case.

With `C[C@@H](O[C@H]1OCCN(Cc2n[nH]c(=O)[nH]2)[C@@H]1c1ccc(F)cc1)c1cc(C(F)(F)F)cc(C(F)(F)F)c1`, the Potency in assay [1] is 23.5 µM (active); in assay [9], 16.6 µM (active); in assay [8] it was 33.2 µM (active); in [6], 20.9 µM (active); in assay [4], 20.9 µM (active); in assay [7], 23.5 µM (active).

In the case of `C[C@@H]1[C@H](C)CC[C@]2(C(=O)O)CC[C@]3(C)C(=CC[C@@H]4[C@@]5(C)CC[C@H](O)C(C)(C)[C@H]5CC[C@]43C)[C@@H]12`, the Potency in assay [1] is 24.1 µM (active); in assay [2], 1.36 µM (active); in assay [4] it was 12.1 µM (active); in assay [7] it was 27 µM (active); in [5], 42.9 µM (active). In addition, the Potency result in [6] is “inactive”.

In the case of `CC(C)c1onc(-c2c(Cl)cccc2Cl)c1COc1ccc(C=Cc2cccc(C(=O)O)c2)c(Cl)c1`, the viability in [1] was 113%. In addition, the Potency entry in assay [2], in [6] and in [7] was “inactive” each time.

As for `CC(C)C[C@@H](N)[C@H](O)C(=O)N[C@H](C(=O)N[C@H](C(=O)N[C@@H](CC(=O)O)C(=O)O)C(C)C)C(C)C`, in [1], the viability is 122%. Besides, the Potency in assay [2] is 2.64 µM (active); in assay [3], 5.26 µM (active); in assay [6], 18.7 µM (active). Further, in assay [7], the Potency result was “inactive”.

Consider `OC1CCC(Nc2ncc3nc(Nc4c(F)cc(F)cc4F)n([C@@H]4CCOC4)c3n2)CC1` (stereo partly drawn), for which the Potency in assay [1] is 18.7 µM (active); in assay [2] it was 13.2 µM (active); in assay [3] it was 11.8 µM (active). Moreover, the Potency result in assay [8] and in [7] was “inactive” each time.
